# Reference: PubChem BioAssay (NCATS)
# Records with an inconclusive call do not appear. Entries that show only a call come without a potency. The source made the active and inactive calls. The call rests on the fitted dose curve; in most records, active means well fitted inhibition curve with a large enough effect; inconclusive means small, poorly fitted or top-dose-only effect; inactive means flat fitted curve, though single readings scatter.
# What was measured:
# Experiment in all cases: qHTS profiling for inhibitors of Plasmodium falciparum proliferation (AID 504749); further: nearly all actives have a fitted effect of over 60% in size
# Conditions in all cases: P. falciparum in erythrocytes, SYBR Green DNA, 72 h; series mostly up to 28.7 µM
# [1] = system: CP215
# Outline: (§1)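 In a 72 h erythrocytic culture (37 C, humidified, 5% CO2) at 2.5% hematocrit and 0.3% starting parasitemia, compounds were tested; SYBR Green I in detergent lysis buffer stained parasite DNA overnight.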
# [2] = system: CP217
# Outline: as §1
# [3] = system: CP237
# Outline: as §1
# [4] = system: CP238
# Outline: as §1
# [5] = system: CP247
# Outline: as §1
# [6] = system: CP250
# Outline: as §1
# [7] = system: CP252
# Outline: as §1
# [8] = system: CP256
# Outline: as §1
# [9] = system: CP260
# Outline: as §1
# [10] = system: CP262
# Outline: as §1
# [11] = system: CP265
# Outline: as §1
# [12] = system: CP266
# Outline: as §1
# [13] = system: CP268
# Outline: as §1
# [14] = system: CP269
# Outline: as §1
# [15] = system: CP286
# Outline: as §1
# [16] = system: CP291
# Outline: as §1
# [17] = system: CP297
# Outline: as §1
# [18] = system: CP305
# Outline: as §1
# [19] = system: CP315
# Outline: as §1
# [20] = system: CP325
# Outline: as §1
# Potency means the concentration at half of the fitted maximal effect.
Compound,Potency [1],Potency [2],Potency [3],Potency [4],Potency [5],Potency [6],Potency [7],Potency [8],Potency [9],Potency [10],Potency [11],Potency [12],Potency [13],Potency [14],Potency [15],Potency [16],Potency [17],Potency [18],Potency [19],Potency [20]
N[C@@H](Cc1c[nH]c2ccc(O)cc12)C(=O)O,inactive,inactive,inactive,inactive,inactive,inactive,inactive,inactive,inactive,inactive,inactive,inactive,inactive,inactive,inactive,inactive,inactive,inactive,inactive,inactive
NCCc1cnc[nH]1,inactive,inactive,inactive,inactive,inactive,inactive,inactive,inactive,inactive,inactive,inactive,inactive,inactive,inactive,inactive,inactive,inactive,inactive,inactive,inactive
Cc1cc(C(C)(C)C)c(O)c(C)c1CC1=NCCN1,inactive,inactive,inactive,inactive,inactive,inactive,inactive,inactive,inactive,inactive,inactive,inactive,inactive,inactive,inactive,inactive,inactive,inactive,inactive,inactive
Cc1cn([C@H]2C=C[C@@H](CO)O2)c(=O)[nH]c1=O,inactive,inactive,inactive,inactive,inactive,inactive,inactive,inactive,inactive,inactive,inactive,–,inactive,inactive,inactive,inactive,inactive,inactive,inactive,inactive
COc1nc(C)nc(Cl)c1NC1=NCCN1,inactive,inactive,inactive,inactive,inactive,inactive,inactive,inactive,inactive,inactive,inactive,–,inactive,inactive,inactive,inactive,–,inactive,inactive,inactive
Cc1cnc(C(=O)NCCc2ccc(S(=O)(=O)NC(=O)NC3CCCCC3)cc2)cn1,inactive,inactive,inactive,inactive,inactive,inactive,inactive,inactive,inactive,inactive,inactive,inactive,inactive,inactive,inactive,inactive,inactive,inactive,inactive,inactive
NCCCCCC(=O)O,inactive,inactive,inactive,inactive,inactive,inactive,inactive,inactive,inactive,inactive,inactive,inactive,inactive,inactive,inactive,inactive,inactive,inactive,inactive,inactive
CN(C)c1nc(N(C)C)nc(N(C)C)n1,inactive,inactive,inactive,inactive,inactive,inactive,inactive,inactive,inactive,inactive,inactive,inactive,inactive,inactive,inactive,inactive,inactive,inactive,inactive,inactive
CCOC(=O)C(C)(C)Oc1ccc(Cl)cc1,inactive,inactive,inactive,inactive,inactive,inactive,inactive,inactive,inactive,inactive,inactive,inactive,inactive,inactive,inactive,inactive,inactive,inactive,inactive,inactive
CCCNCC(O)COc1ccccc1C(=O)CCc1ccccc1 (stereo not drawn),1.51 µM (active),891 nM (active),447 nM (active),1 µM (active),1 µM (active),1 µM (active),631 nM (active),1 µM (active),891 nM (active),4.78 µM (active),355 nM (active),10.7 µM (active),4.26 µM (active),3.79 µM (active),1.58 µM (active),4.26 µM (active),3.79 µM (active),4.26 µM (active),4.78 µM (active),4.26 µM (active)
Cn1c(=O)c2c(ncn2C)n(C)c1=O,inactive,inactive,inactive,inactive,inactive,inactive,inactive,inactive,inactive,inactive,inactive,inactive,inactive,inactive,inactive,inactive,inactive,inactive,inactive,inactive
CC(C)(C)C(=O)Oc1ccc(S(=O)(=O)Nc2ccccc2C(=O)NCC(=O)O)cc1,inactive,inactive,inactive,inactive,inactive,inactive,inactive,inactive,inactive,inactive,inactive,inactive,inactive,inactive,inactive,inactive,inactive,inactive,inactive,inactive
NCCS(=O)(=O)O,inactive,inactive,inactive,inactive,inactive,inactive,inactive,inactive,inactive,inactive,inactive,inactive,inactive,inactive,inactive,–,inactive,inactive,–,inactive
Cc1ccc(C(=O)Nc2ccc(S(=O)(=O)O)c3cc(S(=O)(=O)O)cc(S(=O)(=O)O)c23)cc1NC(=O)c1cccc(NC(=O)Nc2cccc(C(=O)Nc3cc(C(=O)Nc4ccc(S(=O)(=O)O)c5cc(S(=O)(=O)O)cc(S(=O)(=O)O)c45)ccc3C)c2)c1,inactive,inactive,inactive,inactive,inactive,inactive,inactive,inactive,inactive,inactive,inactive,inactive,inactive,inactive,inactive,inactive,inactive,inactive,inactive,inactive
Clc1ccc2nsnc2c1NC1=NCCN1,inactive,inactive,inactive,inactive,inactive,inactive,inactive,inactive,inactive,inactive,inactive,inactive,inactive,inactive,inactive,inactive,inactive,inactive,inactive,inactive
CC[N+](CC)(CC)CCOc1cccc(OCC[N+](CC)(CC)CC)c1OCC[N+](CC)(CC)CC,inactive,inactive,inactive,inactive,inactive,inactive,inactive,inactive,inactive,inactive,inactive,inactive,inactive,inactive,inactive,inactive,inactive,inactive,inactive,inactive
CC(C)Cc1ccc(C(C)C(=O)O)cc1 (stereo not drawn),inactive,inactive,inactive,inactive,inactive,inactive,inactive,inactive,inactive,inactive,inactive,inactive,inactive,inactive,inactive,inactive,inactive,inactive,inactive,inactive
O=c1c(-c2ccc(O)cc2)coc2cc(O)cc(O)c12,inactive,inactive,inactive,inactive,inactive,inactive,inactive,inactive,inactive,inactive,inactive,inactive,inactive,inactive,inactive,inactive,inactive,inactive,inactive,inactive
Nc1nnc(-c2cccc(Cl)c2Cl)c(N)n1,inactive,inactive,inactive,inactive,inactive,inactive,inactive,inactive,inactive,inactive,inactive,inactive,inactive,inactive,inactive,inactive,inactive,inactive,inactive,inactive
Cc1cc(C(C)(C)C)cc(C)c1CC1=NCCN1,inactive,inactive,3980 nM (active),inactive,inactive,inactive,inactive,inactive,inactive,inactive,inactive,inactive,–,inactive,inactive,inactive,inactive,inactive,inactive,inactive
NC(=O)NO,inactive,inactive,inactive,inactive,inactive,inactive,inactive,inactive,inactive,inactive,inactive,inactive,inactive,inactive,inactive,inactive,inactive,inactive,inactive,inactive
CN1C(C(=O)Nc2ccccn2)=C(O)c2ccccc2S1(=O)=O,inactive,inactive,inactive,inactive,inactive,inactive,inactive,inactive,inactive,inactive,inactive,inactive,inactive,inactive,inactive,inactive,inactive,inactive,inactive,inactive
NC(=O)OCC(COC(N)=O)c1ccccc1,inactive,inactive,inactive,inactive,inactive,inactive,inactive,inactive,inactive,inactive,inactive,inactive,inactive,inactive,inactive,inactive,inactive,inactive,inactive,inactive
Clc1ccccc1C(c1ccccc1)(c1ccccc1)n1ccnc1,1.14 µM (active),631 nM (active),398 nM (active),0.794 µM (active),0.891 µM (active),1.58 µM (active),891 nM (active),2 µM (active),1410 nM (active),1.02 µM (active),708 nM (active),–,2.28 µM (active),0.907 µM (active),1.58 µM (active),2.03 µM (active),0.455 µM (active),5.1 µM (active),2.03 µM (active),1.81 µM (active)
COc1ccccc1N1CCN(CC(O)COc2cccc3ccccc23)CC1 (stereo not drawn),inactive,inactive,inactive,inactive,inactive,inactive,inactive,inactive,inactive,inactive,inactive,inactive,inactive,inactive,inactive,inactive,inactive,inactive,inactive,inactive
